The source of these data is PubChem BioAssay (NCATS).

The nature of test [1]: P-glycoprotein substrates identified in KB-8-5-11 adenocarcinoma cell line, qHTS therapeutic library screen (AID 1346987). Note: potency is the fitted concentration of half-maximal effect; nearly all actives have a fitted effect of over 65% in size. In outline:
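KB-8-5-11: colchicine-selected sub-line of KB-3-1 over-expressing P-gp; assay medium lacked colchicine. 72 h drug exposure at 37 degree C, CellTiter-Glo.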

Test [2] deals with Zika virus NS2B-NS3 protease (unlinked complex). Description: Primary screen GU Rhodamine qHTS for Zika virus inhibitors: Unlinked NS2B-NS3 protease assay (AID 1347159). Note: nearly all actives have a fitted effect of over 60% in size. Note: potency is the fitted concentration of half-maximal effect. Summed up:
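Percent inhibition derives from the 15-min fluorescence change (ex 480, em 540 nm), normalized to no-enzyme and no-inhibitor wells. Reactions contained 25 nM NS2B-NS3 complex and 1.5 microM substrate in 10 mM Tris-HCl pH 8.0.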
On the technique in general: Quantitative high-throughput screening tests each substance at several concentrations.

The subject of test [3] is Zika virus NS2B-NS3 protease (linked construct). Description: Primary screen NINDS Rhodamine qHTS for Zika virus inhibitors (AID 1347160). Note: nearly all actives have a fitted effect of over 55% in size. Summed up: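 In 10 mM Tris-HCl pH 8.0 containing 0.01% Tween 20, linked NS2B-NS3 protease (25 nM final) is exposed to test compounds for 15 min. Cleavage of 1.5 microM Rhodamine110 substrate is tracked by fluorescence over 15 min.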

The target of test [4] is Calcium and integrin-binding protein 1 (Homo sapiens) (UniProt Q99828). Description: Primary qHTS for Identification of Calcium Integrin Binding Protein 1 (CIB1) Competitor (AID 1508620). Note: top concentration of the series differs between compounds. Summed up: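 Fluorescence polarization competition: GST-tagged CIB1 (1 uM final) preincubated with compound 15 min at room temperature, then FITC-labelled alphaIIb peptide (100 nM final) added. After 15 min at room temperature, polarization read at Ex 480/Em 540.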

Test [5] can be described thus: Primary qHTS for inhibitors of nuclear receptor binding SET domain protein 2 (NSD2) in an isogenic RCH-ACV NSD2 p.E1099K mutant (9B) (AID 1645876). Note: nearly all actives have a fitted effect of over 70% in size. Note: potency is the fitted concentration of half-maximal effect.
The nature of test [6]: Primary qHTS for inhibitors of nuclear receptor binding SET domain protein 2 (NSD2) in an RCH-ACV wild type WT cells (2C) (AID 1645877). Note: nearly all actives have a fitted effect of over 70% in size. Note: potency is the fitted concentration of half-maximal effect.
The target of test [7] is Glutathione peroxidase 1 (Homo sapiens) (UniProt P07203). In words: Primary qHTS Assay for Inhibitors of Recombinant Selenoprotein Glutathione Peroxidase 1 (GPX1) (AID 1845191). Note: nearly all actives have a fitted effect of over 65% in size. Note: potency is the fitted concentration of half-maximal effect. In outline:
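GR-coupled assay: compounds preincubated 30 min at room temperature with GPX1, then reaction started with CHP; final 10 nM GPX1, 1 mM GSH, 0.5 mM CHP, 0.5 mM NADPH, 100 nM GR, 0.01% BSA, pH 7.5 Tris buffer. NADPH fluorescence (340/450 nm) read at 0 and 15 min.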

For test [8], the target named is Phospholipid hydroperoxide glutathione peroxidase GPX4 (Homo sapiens) (UniProt P36969). In words: Primary qHTS Assay for Inhibitors of Recombinant Selenoprotein Glutathione Peroxidase 4 (GPX4) (AID 1845192). Note: nearly all actives have a fitted effect of over 65% in size. Note: potency is the fitted concentration of half-maximal effect. To be noted: outcome: dose series up to 50 µM unless noted. Summed up:
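GR-coupled assay: recombinant GPX4 preincubated 30 min with compound at room temperature; final 200 nM GPX4, 1 mM GSH, 0.5 mM cumene hydroperoxide, 0.5 mM NADPH, 100 nM GR, 0.01% BSA, pH 7.5 Tris. NADPH fluorescence (340/450 nm) read at 0 and 15 min.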

Test [9] has as its target Luciferin 4-monooxygenase (Photinus pyralis) (UniProt P08659). Description: Primary firefly luciferase (FLuc) qHTS assay for identification of artifact compounds. (AID 1845220). Note: nearly all actives have a fitted effect of over 60% in size. In outline: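 Enzymatic FLuc inhibition assay: compounds pre-exposed to luciferin/ATP (10 uM each) for 15 min, then purified P. pyralis enzyme at 10 nM added. Read-out: luminescence at 5 min.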

The nature of test [10]: Primary fluorescence-based thiol-reactive (MSTI) qHTS assay for identification of artifact compounds. (AID 1845221).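 Note: thiol-reactive compounds lower the probe fluorescence signal; nearly all actives have a fitted effect of over 65% in size.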 In outline:
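Curve-fitted percent inhibition (4-parameter Hill) derived from fluorescence, Ex 525/Em 598 nm, scaled with Acetyl-MSTI and MSTI; 1 h incubation at room temperature.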

The next test deals with C33A. In words: Primary qHTS to identify gynecologic anti-cancer compounds using libraries of approved drugs and bioactive compounds (AID 1345084). Note: nearly all actives have a fitted effect of over 55% in size. Note: potency is the fitted concentration of half-maximal effect. To be noted: Gynecologic cancer cell panel viability, ATPlite luminescence, 48 h; series mostly up to 57.5 µM. In outline: (§1)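 Cytotoxicity screen measuring ATP content by luciferase luminescence. Each compound is applied at five concentrations for 48 h at 37 C with 5% CO2.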

The next test deals with CASKI. Described as above. Particulars: Gynecologic cancer cell panel viability, ATPlite luminescence, 48 h; series mostly up to 57.5 µM. In outline:
as §1
(ATP-based viability assays read luminescence as a measure of living cells.)

The subject of another test is HeLa. The description is as above. Particulars: Gynecologic cancer cell panel viability, ATPlite luminescence, 48 h; series mostly up to 57.5 µM. In outline: as §1
For a further test, the system named is Hek293T. The test is described as above. To be noted: Gynecologic cancer cell panel viability, ATPlite luminescence, 48 h, control line for the selectivity index; series mostly up to 57.5 µM. Summed up:
as §1

The test system of the next test is JEG-3. Described as above. To be noted: Gynecologic cancer cell panel viability, ATPlite luminescence, 48 h; series mostly up to 57.5 µM. Summed up:
as §1

The next test concerns OV90. The test is described as above. Particulars: Gynecologic cancer cell panel viability, ATPlite luminescence, 48 h; series mostly up to 57.5 µM. In outline: as §1
The subject of another test is Tov112D. The test is described as above. Particulars: Gynecologic cancer cell panel viability, ATPlite luminescence, 48 h; series mostly up to 57.5 µM. Summed up: as §1
The test system of test [11] is Nanoluciferase (engineered Oplophorus gracilirostris luciferase). In words: Primary Nanoluciferase (NLuc) qHTS assay for identification of artifact compounds. (AID 1845222).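 Note: NLuc secreted into diluted conditioned medium of S16 cells.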 Summed up:
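S16 cell supernatant NLuc, 1:55; cpds qHTS; 15 min RT dark; Nano-Glo substrate 1:100, 5 min; luminescence; Hill fit of % inhibition.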

The subject of the next test is Es-2. In words: Primary qHTS to identify gynecologic anti-cancer compounds using libraries of approved drugs and bioactive compounds (AID 1345084). Note: nearly all actives have a fitted effect of over 55% in size. Note: potency is the fitted concentration of half-maximal effect. Particulars: Gynecologic cancer cell panel viability, ATPlite luminescence, 48 h; series mostly up to 57.5 µM. In outline:
as §1

Records with an inconclusive call do not appear. Calls of active or inactive are those of the source. Calls come from the whole dose curve; as a rule, active = well fitted curve in the direction sought with a large enough effect; inconclusive = small, poorly fitted or top-dose-only effect, or another doubt; inactive = no such curve, though single readings can be large; an effect the other way counts as inactive or inconclusive.

Chain of Phospholipid hydroperoxide glutathione peroxidase GPX4 (Homo sapiens) (P36969 whole entry, looked up): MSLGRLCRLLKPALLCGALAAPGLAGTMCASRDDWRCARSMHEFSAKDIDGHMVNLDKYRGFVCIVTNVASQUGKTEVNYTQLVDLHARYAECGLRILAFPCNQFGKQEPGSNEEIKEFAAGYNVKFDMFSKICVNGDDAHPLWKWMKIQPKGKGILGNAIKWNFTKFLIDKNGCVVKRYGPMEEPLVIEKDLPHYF
Chain of Calcium and integrin-binding protein 1 (Homo sapiens) (Q99828 whole entry, looked up): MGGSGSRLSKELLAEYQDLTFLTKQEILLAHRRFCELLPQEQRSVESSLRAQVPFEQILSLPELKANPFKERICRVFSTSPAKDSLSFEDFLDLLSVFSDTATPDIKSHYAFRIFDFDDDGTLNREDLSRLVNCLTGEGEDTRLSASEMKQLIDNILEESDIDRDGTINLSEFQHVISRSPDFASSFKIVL
Chain of Glutathione peroxidase 1 (Homo sapiens) (P07203 whole entry, looked up): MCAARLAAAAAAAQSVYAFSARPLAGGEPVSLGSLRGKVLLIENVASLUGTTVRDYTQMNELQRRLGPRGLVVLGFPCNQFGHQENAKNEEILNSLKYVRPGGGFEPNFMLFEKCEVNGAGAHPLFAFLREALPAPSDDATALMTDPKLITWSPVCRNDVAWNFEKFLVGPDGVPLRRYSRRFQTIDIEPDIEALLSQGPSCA

As for `C=C1C(=O)O[C@@H]2C[C@@]3(C)CCC[C@H](C)C3=C[C@H]12`, the Potency in [1] was 14.6 µM (active); in [5] it was 14.5 µM (active); in test [6], 12.9 µM (active). Moreover, the Potency result in test [2], in test [3], in test [7], in test [8], in test [9] and in test [10] was “inactive” throughout. For the same compound, the Potency result in the test on C33A, with CASKI, in the test on HeLa, in the test with Hek293T, in the test on JEG-3 and in the test with OV90 was “inactive” in each case. In addition, in the test on Tov112D, the Potency result was “inactive”. For the same compound, the outcome in test [4] was inactive.
Regarding `Cn1cnc(-c2nccc3c(=O)[nH]c(OCCCC(F)(F)F)nc23)c1`, the Potency result (in [3]; in test [9]; in test [10]; in test [11]; in the test with C33A; in the test with CASKI) was “inactive” throughout. For the same compound, the Potency result with HeLa and with Tov112D was “inactive” each time. For the same compound, the Potency is 2.9 µM (active) in [5], 2.58 µM (active) in [6], 8.06 µM (active) in test [7] and 22.7 µM (active) in test [8].
Take `CN(C)CC(=O)Nc1ccc2[nH]c(=O)c3ccccc3c2c1`: the Potency result (in test [3]; in test [9]; in [10]; in test [11]; in the test on C33A; in the test with CASKI) was “inactive” each time. In addition, the Potency entry with Es-2, in the test with HeLa, in the test with JEG-3, in the test with OV90 and with Tov112D was “inactive” throughout. In addition, the outcome in [4] was inactive. Moreover, the Potency in test [5] was 20.5 µM (active); in test [6], 23 µM (active).
On to `CCN(CC)c1ccc(C(=C2C=CC(=[N+](CC)CC)C=C2)c2cc(S(=O)(=O)O)ccc2S(=O)(=O)[O-])cc1`, for which the outcome in [4] was inactive. In addition, the Potency entry in test [7] and in test [8] was “inactive” each time. Also, the Potency was 10 µM (active) in the test with C33A, 28.2 µM (active) in the test with Es-2, 12.6 µM (active) in the test with Hek293T and 12.6 µM (active) in the test on OV90.
Turning to `CC1=CC(=O)[C@@]2(C(C)C)C[C@@H]12`, the Potency in test [2] was 2.51 µM (active). Further, the outcome in [4] was inactive. The Potency entry (in test [7]; in test [8]; in [9]; in the test on C33A; with CASKI; in the test on Es-2) was “inactive” throughout. The Potency entry in the test on OV90 and with Tov112D was “inactive” each time.
For `COc1ccc(-c2nc(-c3cc(C(F)(F)F)cc(C(F)(F)F)c3)n(Cc3ccc(C(N)=O)cc3)c2-c2ccc(OC)cc2)cc1`, the Potency result in test [2], in test [5], in test [6], in test [7], in test [8] and in test [9] was “inactive” throughout. Besides, the Potency result (in [10]; in test [11]; in the test on C33A; in the test with CASKI; in the test with Es-2; with HeLa) was “inactive” in each case. The Potency result in the test with JEG-3, with OV90 and in the test on Tov112D was “inactive” in each case. Besides, in [4], the result was inactive.
As for `CC(C)c1ccc(NC(=O)C(c2ccccc2)N(C)C(=O)Cc2c[nH]c3ccccc23)cc1` (stereo unspecified), the Potency was 79.4 µM (active) in [2], 20.5 µM (active) in [5] and 20.5 µM (active) in test [6]. Moreover, in test [4], the outcome was inactive. For the same compound, the Potency result (in [8]; in test [10]; in test [11]; in the test on C33A; in the test on CASKI; in the test on Es-2) was “inactive” each time. In addition, the Potency entry in the test with HeLa, with Hek293T, in the test with JEG-3, in the test on OV90 and in the test on Tov112D was “inactive” in each case.
As for `CCOc1ccc(-c2nc(-c3cccc4c3CCC4NCCO)no2)cc1OCC` (stereo unspecified), the Potency entry in test [2], in test [7], in [8], in [9], in test [10] and in test [11] was “inactive” each time. In addition, the Potency result in the test with C33A, in the test on CASKI, in the test on HeLa, in the test on Hek293T, with JEG-3 and in the test on Tov112D was “inactive” throughout. For the same compound, the result in test [4] was inactive. For the same compound, the Potency was 6.49 µM (active) in [5] and 7.28 µM (active) in [6].
